The source of these data is the supplement of paper PMC10338343.

± gives the standard deviation. A value given as a limit tells only on which side of the number the result lay.

The subject of this experiment is MILI (PIWIL2) piRISC loaded with L1MC piRNA (26 nt). In words: pre-steady-state target cleavage rate (min^-1); guide: L1MC piRNA 5'p-UAACUAAAUACUAUGCAAGCUGUAGG; MIWI and MILI are mouse PIWI proteins and EfPiwi is from a freshwater sponge; tags in brackets are library labels; higher = faster piRNA-guided slicing of the target. As to conditions: auxiliary factor: 500 nM mouse GTSF1. In short, it runs like this:
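Using HEPES–potassium acetate buffer at 33 °C, 1 nM active affinity-purified piRISC with a single synthetic guide was mixed with 0.1 nM transcribed, DNA-blocked target RNA library for 0–8 or 0–960 min, with or without 500 nM GTSF1 partner protein. Uncleaved targets were sequenced and normalised to depth and to weakly complementary targets, and three trials were pooled with k3 capped at 0.0001 min^-1. A burst-and-steady-state fit gave the pre-steady-state cleavage rate.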
With UCCUGGAUGUGCUUGCAUAGUAUUUUGUAA, the “pre-steady-state target cleavage rate” value is 0.00939 ± 0.0045.

Turning to UCCUGGAUGUCCUUGCAUAGUAAAAAGUUA, the “pre-steady-state target cleavage rate” value stood at 0.0137 ± 0.0059.

Turning to UCCUCCUACAGCUUGCAUACUUUUUAGUUA, the “pre-steady-state target cleavage rate” value is 0.00693 ± 0.0043.

Take UCCUGGAUGUCGAUGCAUAGUAAUUAGUAA: the “pre-steady-state target cleavage rate” value is 0.0439 ± 0.013.

For the sequence UCCUGGAUCAGCUUGCAUACUAUAUAGUUA, the “pre-steady-state target cleavage rate” value was determined as 0.018 ± 0.0043.

For UCCUGGUACAGCUAGCAUAGUAUUUACUUA, the “pre-steady-state target cleavage rate” value was found to be 0.0934 ± 0.023.

Regarding UCCUGGUACAGCUUGCAUUCUAUUUAGUUA, the “pre-steady-state target cleavage rate” value is 0.0335 ± 0.018.

In the case of UCCUGGUACAGCUUGCAUAGUAAAUAGUUA, the “pre-steady-state target cleavage rate” value is 0.238 ± 0.038.

With UCCUGGAACAGCUUGCAUAGGAUUUAGUUA, the “pre-steady-state target cleavage rate” value came to 0.00777 ± 0.0035.

Consider UCCUCCUACAGCUUGCAUAGAAAUUAGUUA, for which the “pre-steady-state target cleavage rate” value is 0.0406 ± 0.0085.

In the case of UCCUGGAUGAGCUUGCAUAGUAUAAAGUAA, the “pre-steady-state target cleavage rate” value came to 0.0682 ± 0.02.

For UCCUGCUACAGCUUGGUAAGUAUUUAGUAA, the “pre-steady-state target cleavage rate” value turned out to be 0.207 ± 0.039.

Turning to UCCUGGUACAGCUUGCAUAGUAUUAUCAAA, the “pre-steady-state target cleavage rate” value came to 0.0127 ± 0.0058.

In the case of UCCUCCUACAGCUUGCAUUGUAUUUUCAAA, the “pre-steady-state target cleavage rate” value turned out to be 0.0415 ± 0.012.

Consider UCCUGGAUGAGCUUGCAUUGUAUUUACUUA, for which the “pre-steady-state target cleavage rate” value came to 0.031 ± 0.012.

UCCUCCUACAGGAAGCAUAGUAUUUAGAAA: the “pre-steady-state target cleavage rate” value worked out at 0.107 ± 0.017.

Turning to UCCUGGAUGUGCUUGCAUAGAAUUUAGUUA, the “pre-steady-state target cleavage rate” value stood at 0.0203 ± 0.0071.

Regarding UCCUGGAACACCUUGCAUAGUAUUUACAAA, the “pre-steady-state target cleavage rate” value is 0.071 ± 0.02.

UCCUGGAUGUCGAUGCAUAGUAUUUAUUUA: the “pre-steady-state target cleavage rate” value was determined as 0.0578 ± 0.015.

Regarding UCCUGGAUGUGCUUGCAUAGUAAUAAGUUA, the “pre-steady-state target cleavage rate” value was found to be 0.0448 ± 0.016.

On to UCCUGGUACAGCUUGCAAAGUAUUUACAAA, for which the “pre-steady-state target cleavage rate” value came out at 0.0115 ± 0.0055.

As for UCCUGGAUGAGCUUGCAUAGUAUUUACUUA, the “pre-steady-state target cleavage rate” value came to 0.0753 ± 0.019.

Take UCCUCCUACAGCUUCCAUAGUUUUUAGUUA: the “pre-steady-state target cleavage rate” value was 0.0195 ± 0.0081.

As for UCCUGGAUCAGCUUCGAUAGUAUUUACAAA, the “pre-steady-state target cleavage rate” value was 0.00974 ± 0.005.

For UCCUGGAUCAGCUUGGUUAGUAUUUACAAA, the “pre-steady-state target cleavage rate” value stood at 0.00756 ± 0.0052.

UCCUGGAUGUGCUUCGAUAGUAUUUAGUUA: the “pre-steady-state target cleavage rate” value stood at 0.0415 ± 0.0078.

In the case of UCCUGGAACAGCUACGAUAGUAUUUAGAAA, the “pre-steady-state target cleavage rate” value is 0.0308 ± 0.011.

In the case of UCCUGGAUGUGCUUGCAUAGUAUUUACUUA, the “pre-steady-state target cleavage rate” value worked out at 0.0325 ± 0.0094.

With UCCUGGAACAGCUUGGAUAGUAUUUAGAUA, the “pre-steady-state target cleavage rate” value worked out at 0.137 ± 0.024.

UCCUGGAUGUCGUUGCAUAGUAUUAUGUUA: the “pre-steady-state target cleavage rate” value turned out to be 0.156 ± 0.045.

As to UCCUGGAUGAGCUUGCAUAUAUUUAGUUA, the “pre-steady-state target cleavage rate” value came out at 0.00951 ± 0.0043.

Regarding UCCUGGAUGUGCUUGCAUAGAAUUUAGUAA, the “pre-steady-state target cleavage rate” value amounted to 0.00482 ± 0.0043.

Consider UCCUGGUACAGCUUGCAUAGUAUUGUAGUUA, for which the “pre-steady-state target cleavage rate” value was found to be 0.233 ± 0.055.

As for UCCUGGAUGUCGAACGUAUGUAUUUUGUAA, the “pre-steady-state target cleavage rate” value was less than 0.0001.

In the case of UCCUGGAUGUCCUUGCAUUGUAUUUACUUA, the “pre-steady-state target cleavage rate” value turned out to be 0.0534 ± 0.012.

For the sequence UCCUGGAUGAGCUUGCAUAGUAUUUUGUAA, the “pre-steady-state target cleavage rate” value is 0.0267 ± 0.011.

Take UCCUCCUACAGCUUGCAUAGAAUUAAGUUA: the “pre-steady-state target cleavage rate” value is 0.127 ± 0.03.
